Records with an inconclusive call do not appear. Active and inactive are the calls of the source. How the source made its calls, unless noted: active means hit-call score of the fitted dose curve at least 0.9, where 1 is the maximum; inactive means score below 0.9.
Columns and labels:
[1] = biological target: Retinoic acid receptor RXR-alpha (Homo sapiens) (UniProt P19793); assay: ATG_RXRa_TRANS: Attagene TRANS-FACTORIAL HepG2 Assay for human Retinoid X Receptor alpha (RXRa) (AID 2283012; active means hit-call score of the fitted dose curve at least 0.9, where 1 is the maximum)
Chain of Retinoic acid receptor RXR-alpha (Homo sapiens) (P19793 whole entry, looked up, the tested form may be a part): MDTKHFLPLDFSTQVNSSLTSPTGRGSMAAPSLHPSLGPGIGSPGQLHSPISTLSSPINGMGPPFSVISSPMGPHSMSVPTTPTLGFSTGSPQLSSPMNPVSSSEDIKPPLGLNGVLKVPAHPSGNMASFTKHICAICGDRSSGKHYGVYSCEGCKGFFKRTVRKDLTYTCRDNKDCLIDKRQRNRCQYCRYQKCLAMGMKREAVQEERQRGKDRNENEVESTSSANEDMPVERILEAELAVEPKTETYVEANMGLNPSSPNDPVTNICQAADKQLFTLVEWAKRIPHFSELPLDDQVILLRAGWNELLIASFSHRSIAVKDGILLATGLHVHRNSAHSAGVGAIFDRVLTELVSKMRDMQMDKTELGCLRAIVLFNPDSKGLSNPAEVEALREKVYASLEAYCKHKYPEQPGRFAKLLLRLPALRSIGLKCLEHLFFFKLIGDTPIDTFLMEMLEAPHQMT
Procedure, shortened: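 Transient transfection of human HepG2 with multiple GAL4-UAS reporter constructs; 24 h compound exposure; total RNA isolated, reverse-transcribed, PCR-amplified, 6-FAM labelled, HpaI-cut, resolved by capillary electrophoresis. Positive-direction fit versus DMSO.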

[2] = read-out: E-selectin (Homo sapiens) (UniProt P16581); assay: BSK_3C_Eselectin: BioMAP Diversity Plus: 3C Assay for Eselectin Biomarker Activity (AID 2283015); details: primary human endothelial cells (HUVEC); actives raise or lower the signal
Procedure, shortened: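 Primary human umbilical vein endothelial cells (3C system), read 24 h after compound addition; E-selectin measured by ELISA. Bidirectional curve fitting against DMSO baseline; cytotoxicity by parallel SRB total-protein staining.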

[3] = read-out: Interleukin-1 alpha (IL1a), IL1A (gene 3552); assay: BSK_BE3C_IL1a: BioMAP Diversity Plus: BE3C Assay for Interleukin-1 alpha (IL1a) Biomarker Activity (AID 2283016); details: primary human bronchial epithelial cells; actives raise or lower the signal
Procedure, shortened: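 BE3C primary human bronchial epithelium; cpd 24 h; IL-1a by ELISA; bidirectional fit vs DMSO; parallel SRB (0.1% SRB, 10% TCA fix, 560 nm) for cytotoxicity.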

[4] = read-out: Monocyte Chemoattractant Protein-1 (MCP1), CCL2 (gene 6347); assay: BSK_3C_MCP1: BioMAP Diversity Plus: 3C Assay for Monocyte Chemoattractant Protein-1 (MCP1) Biomarker Activity (AID 2283017); details: primary human endothelial cells (HUVEC); actives raise or lower the signal
Procedure, shortened: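 Human umbilical vein endothelial cells (3C system) exposed to chemicals for 24 h; MCP-1 quantified by ELISA against the DMSO baseline with bidirectional fitting, and parallel SRB staining used to assess cytotoxicity.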

[5] = read-out: Monocyte Chemoattractant Protein-1 (MCP1), CCL2 (gene 6347); assay: BSK_4H_MCP1: BioMAP Diversity Plus: 4H Assay for Monocyte Chemoattractant Protein-1 (MCP1) Biomarker Activity (AID 2283018); details: primary human endothelial cells (HUVEC); actives raise or lower the signal
Procedure, shortened: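 ELISA read-out of MCP-1 from human vascular endothelial primary cells taken at 24 hours after compound exposure. Activity was fitted in both directions relative to DMSO, which served as negative control.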

[6] = read-out: Human Leukocyte Antigen - DR isotype (HLADR), HLA-DRA (gene 3122); assay: BSK_3C_HLADR: BioMAP Diversity Plus: 3C Assay for Human Leukocyte Antigen - DR isotype (HLADR) Biomarker Activity (AID 2283019); details: primary human endothelial cells (HUVEC); actives raise or lower the signal
Procedure, shortened: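 HUVEC monoculture, HLA-DR measured by ELISA 24 h after chemical dosing. Fitted bidirectionally against DMSO baseline; parallel SRB staining assessed cytotoxicity, with 3C proliferation read by SRB at 48 h.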

[7] = read-out: Interleukin-8 (IL8), CXCL8 (gene 3576); assay: BSK_3C_IL8: BioMAP Diversity Plus: 3C Assay for Interleukin-8 (IL8) Biomarker Activity (AID 2283020); details: primary human endothelial cells (HUVEC); actives raise or lower the signal
Procedure, shortened: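 ELISA read-out of IL-8 from human umbilical vein endothelium, measured 24 h after chemical dosing. Activity is expressed relative to DMSO negative control, with both increases and decreases fitted.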

[8] = read-out: Monokine induced gamma interferon (MIG), CXCL9 (gene 4283); assay: BSK_3C_MIG: BioMAP Diversity Plus: 3C Assay for Monokine induced gamma interferon (MIG) Biomarker Activity (AID 2283021); details: primary human endothelial cells (HUVEC); actives raise or lower the signal;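 on AC50: MIG protein level measured by immunoassay in the treated endothelial cultures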
Procedure, shortened: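 Read-out is ELISA detection of MIG on human umbilical vein endothelial cells, taken 24 h after dosing. Gain or loss of signal was scored relative to DMSO controls using bidirectional curve fitting.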

[9] = biological target: human Vitamin D Receptor (VDR), VDR (gene 7421) (UniProt P11473); assay: ATG_VDR_TRANS: Attagene TRANS-FACTORIAL HepG2 Assay for human Vitamin D Receptor (VDR) (AID 2283022; active means hit-call score of the fitted dose curve at least 0.9, where 1 is the maximum)
Chain of human Vitamin D Receptor (VDR), VDR (gene 7421) (P11473 whole entry, looked up, the tested form may be a part): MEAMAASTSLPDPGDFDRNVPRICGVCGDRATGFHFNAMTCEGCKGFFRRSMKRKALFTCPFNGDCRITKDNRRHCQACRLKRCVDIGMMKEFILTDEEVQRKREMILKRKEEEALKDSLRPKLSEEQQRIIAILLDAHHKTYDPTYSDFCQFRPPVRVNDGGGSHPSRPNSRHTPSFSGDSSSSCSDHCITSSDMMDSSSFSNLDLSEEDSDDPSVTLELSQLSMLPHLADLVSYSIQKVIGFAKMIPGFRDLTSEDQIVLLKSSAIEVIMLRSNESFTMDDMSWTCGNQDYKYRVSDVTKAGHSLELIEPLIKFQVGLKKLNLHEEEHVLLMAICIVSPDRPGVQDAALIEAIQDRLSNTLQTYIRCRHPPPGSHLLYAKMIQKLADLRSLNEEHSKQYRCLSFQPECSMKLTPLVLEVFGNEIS
Procedure, shortened: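 HepG2 cells were transiently transfected with GAL4-UAS reporter units and a chimeric VDR-Gal4 construct, then dosed for 24 hours. Reporter mRNA was quantified by RT-PCR, fluorescent labeling, HpaI digestion and capillary electrophoresis; gain of signal analysed vs DMSO.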

[10] = BSK_3C_SRB: Viability Assessment in the BioMAP Diversity Plus: 3C Assay (AID 2283023); details: primary human endothelial cells (HUVEC);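 further: fitted both ways against DMSO so a hit may be signal rise or drop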
Procedure, shortened: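 Human umbilical vein endothelial cells in the 3C system, treated 24 h. Total protein measured by 0.1% sulforhodamine B staining after 10% TCA fixation, read at 560 nm; bidirectional fit versus DMSO.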

[11] = BSK_3C_Vis: BioMAP Diversity Plus: 3C Assay for Morphology Visualization (AID 2283025); details: primary human endothelial cells (HUVEC);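 further: fitted both ways so gain or loss versus DMSO counts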;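 on AC50: light microscopy image of cell morphology used as background control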
Procedure, shortened: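 Chemicals were added to primary human umbilical vein endothelium, cells were incubated 24 h, and morphology was then visualized by light microscopy. Gain or loss of signal was fitted bidirectionally relative to DMSO.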

[12] = read-out: Pselectin, SELP (gene 6403); assay: BSK_4H_Pselectin: BioMAP Diversity Plus: 4H Assay for Pselectin Biomarker Activity (AID 2283026); details: primary human endothelial cells (HUVEC); actives raise or lower the signal
Procedure, shortened: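 ELISA read-out of P-selectin on human umbilical vein endothelium after 24 h of dosing. Values derive from bidirectional fitting relative to DMSO. Parallel SRB protein staining flagged overt cytotoxicity.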

[13] = BSK_4H_SRB: Viability Assessment in the BioMAP Diversity Plus: 4H Assay (AID 2283027); details: primary human endothelial cells (HUVEC);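 further: cells exposed to compound for 24 h before staining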;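 on AC50: curves fitted both ways versus DMSO so AC50 may be loss or gain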
Procedure, shortened: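 Absorbance at 560 nm of SRB-stained total protein served as the viability read-out in confluent primary human umbilical vein endothelium 24 h after chemical treatment. Curves were fitted bidirectionally against DMSO as negative control.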

[14] = BSK_BE3C_SRB: Viability Assessment in the BioMAP Diversity Plus: BE3C Assay (AID 2283028); details: primary human bronchial epithelial cells;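 on AC50: fitted both ways so AC50 may mark signal gain or loss versus DMSO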
Procedure, shortened: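 Human bronchial epithelial primary cells in confluent culture, 24 h after chemical dosing; total protein by 0.1% SRB staining after 10% TCA fixation, read at 560 nm. Bidirectional fitting versus DMSO baseline.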

[15] = read-out: Thrombomodulin, THBD (gene 7056); assay: BSK_3C_Thrombomodulin: BioMAP Diversity Plus: 3C Assay for Thrombomodulin Biomarker Activity (AID 2283029); details: primary human endothelial cells (HUVEC); actives raise or lower the signal
Procedure, shortened: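 Read-out is ELISA of thrombomodulin on human umbilical vein endothelium 24 h after chemical dosing. Gain or loss of signal is scored relative to DMSO. Overt cytotoxicity is checked in parallel cultures by sulforhodamine B staining.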

[16] = read-out: Urokinase-type plasminogen activator receptor (uPAR), PLAUR (gene 5329); assay: BSK_4H_uPAR: BioMAP Diversity Plus: 4H Assay for Urokinase-type plasminogen activator receptor (uPAR) Biomarker Activity (AID 2283030); details: primary human endothelial cells (HUVEC); actives raise or lower the signal
Procedure, shortened: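 Human umbilical vein endothelial cells in the 4H system, 24 h after chemical dosing. Cell-surface uPAR measured by ELISA, fitted in both directions versus DMSO; cytotoxicity checked by SRB total protein in parallel cultures.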

[17] = biological target: human Retinoid X Receptor beta (RXRb), RXRB (gene 6257) (UniProt P28702); assay: ATG_RXRb_TRANS: Attagene TRANS-FACTORIAL HepG2 Assay for human Retinoid X Receptor beta (RXRb) (AID 2283013; active means hit-call score of the fitted dose curve at least 0.9, where 1 is the maximum)
Chain of human Retinoid X Receptor beta (RXRb), RXRB (gene 6257) (P28702 whole entry, looked up, the tested form may be a part): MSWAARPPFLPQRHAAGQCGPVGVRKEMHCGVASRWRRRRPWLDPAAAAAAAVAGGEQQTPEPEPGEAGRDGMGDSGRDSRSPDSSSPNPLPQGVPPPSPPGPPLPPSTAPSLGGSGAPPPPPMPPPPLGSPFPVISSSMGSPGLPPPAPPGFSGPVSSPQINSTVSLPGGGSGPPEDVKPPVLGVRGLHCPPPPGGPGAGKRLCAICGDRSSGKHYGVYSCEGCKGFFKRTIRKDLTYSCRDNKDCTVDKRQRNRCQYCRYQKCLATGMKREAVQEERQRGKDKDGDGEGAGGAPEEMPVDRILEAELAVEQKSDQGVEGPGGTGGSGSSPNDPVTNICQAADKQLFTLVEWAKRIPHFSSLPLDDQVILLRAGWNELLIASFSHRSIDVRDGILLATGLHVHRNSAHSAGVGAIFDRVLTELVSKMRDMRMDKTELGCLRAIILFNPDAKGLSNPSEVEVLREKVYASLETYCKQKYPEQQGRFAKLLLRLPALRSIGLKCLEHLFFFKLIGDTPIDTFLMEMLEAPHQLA
Procedure, shortened: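 Transfect HepG2 with GAL4-UAS multi-reporter constructs (chimeric NR-Gal4, TRANS format); dose compound 24 h; isolate RNA, RT-PCR, FAM primer extension, HpaI digest; quantify by capillary electrophoresis; positive direction vs DMSO.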

[18] = read-out: Matrix Metallopeptidase 1 (MMP1), MMP1 (gene 4312); assay: BSK_BE3C_MMP1: BioMAP Diversity Plus: BE3C Assay for Matrix Metallopeptidase 1 (MMP1) Biomarker Activity (AID 2283024); details: primary human bronchial epithelial cells; actives raise or lower the signal
Procedure, shortened: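 Human bronchial epithelial cells (BE3C system) exposed to compound for 24 h; MMP1 then quantified by ELISA. Activity was fitted in both directions relative to DMSO.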

Measured: AC50

Chain of E-selectin (Homo sapiens) (P16581 whole entry, looked up): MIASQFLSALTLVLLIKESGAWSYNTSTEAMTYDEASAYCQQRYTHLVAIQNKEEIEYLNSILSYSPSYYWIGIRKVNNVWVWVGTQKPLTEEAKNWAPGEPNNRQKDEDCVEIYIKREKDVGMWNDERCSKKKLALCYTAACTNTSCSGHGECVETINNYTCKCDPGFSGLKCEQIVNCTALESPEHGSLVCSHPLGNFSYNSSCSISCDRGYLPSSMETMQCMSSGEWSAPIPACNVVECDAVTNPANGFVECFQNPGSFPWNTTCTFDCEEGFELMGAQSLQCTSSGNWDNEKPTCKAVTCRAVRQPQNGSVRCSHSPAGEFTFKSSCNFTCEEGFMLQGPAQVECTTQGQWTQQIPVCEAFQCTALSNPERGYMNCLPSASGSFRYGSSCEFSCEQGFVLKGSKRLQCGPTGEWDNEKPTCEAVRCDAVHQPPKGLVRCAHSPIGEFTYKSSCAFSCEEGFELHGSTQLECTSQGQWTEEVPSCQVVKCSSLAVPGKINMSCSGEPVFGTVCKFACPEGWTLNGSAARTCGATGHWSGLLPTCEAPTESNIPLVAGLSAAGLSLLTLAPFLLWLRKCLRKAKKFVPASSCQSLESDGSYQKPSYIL

CC[C@H](NC(=O)c1cc(F)ccc1NS(=O)(=O)c1cccc2cccnc12)c1ccccc1
not listed: [17] | [18]
inactive: all other assays above

CC[C@@H]1C[C@H](N(Cc2cc(C(F)(F)F)cc(C(F)(F)F)c2)C(C)=O)c2cc(C(F)(F)F)ccc2N1C(=O)OC(C)C
not listed: [8] | [18]
inactive: all other assays above

O=c1ccc2ccccc2o1
not listed: [1] | [8] | [9] | [17] | [18]
inactive: all other assays above

CCN(Cc1cccc(S(=O)(=O)O)c1)c1ccc(C(=C2C=CC(=[N+](CC)Cc3cccc(S(=O)(=O)O)c3)C=C2)c2ccccc2S(=O)(=O)[O-])cc1
not listed: [8] | [17] | [18]
inactive: all other assays above

c1ccc2n[nH]nc2c1
not listed: [8] | [9] | [17]
inactive: all other assays above

CN(C)c1ccc(C(=C2C=CC(=[N+](C)C)C=C2)c2ccc(N(C)C)cc2)cc1
active: [2] 0.815 µM | [3] 2.36 µM | [4] 0.798 µM | [5] 0.66 µM | [6] 0.344 µM | [7] 5.53 µM | [8] 9.93 µM | [10] 4.93 µM | [11] 16 µM | [12] 0.613 µM | [13] 8.49 µM | [14] 7.72 µM | [15] 3.97 µM | [16] 1.42 µM
inactive: [1]

CCCCCCCCN(C)CCCCCCCC
active: [17] 43.5 µM
not listed: [8]
inactive: all other assays above

CC(C)(C)c1csc(-c2cc3cc(OCc4ccccc4CC(=O)O)ccc3o2)n1
active: [3] 10 µM | [4] 21.6 µM | [5] 22.6 µM | [6] 17.3 µM | [7] 18.4 µM | [8] 32 µM | [10] 21.5 µM | [18] 8.45 µM | [12] 18.7 µM | [13] 20 µM | [14] 12.2 µM | [16] 21 µM
inactive: [1] | [2] | [9] | [11] | [15]

CC1(C)NC(=O)N(c2ccc([N+](=O)[O-])c(C(F)(F)F)c2)C1=O
not listed: [18]
inactive: all other assays above

Cc1occc1C(=O)Nc1ccc(C(=O)N2CCC(F)(F)/C(=C\C(=O)N3CCC(N4CCCCC4)CC3)c3ccccc32)cc1
active: [17] 55.2 µM | [10] 11.5 µM
not listed: [1] | [8] | [18]
inactive: all other assays above

Cc1cc(F)ccc1-c1cc(N2CC[C@@H](O)[C@H]2CO)ncc1N(C)C(=O)C(C)(C)c1cc(C(F)(F)F)cc(C(F)(F)F)c1
active: [2] 10.9 µM | [3] 14.6 µM | [4] 10 µM | [5] 6.91 µM | [6] 9.43 µM | [7] 9.76 µM | [8] 12.9 µM | [10] 9.17 µM | [11] 10 µM | [12] 7.66 µM | [13] 11.9 µM | [14] 12.9 µM | [16] 10.2 µM
inactive: [1] | [9] | [15]

CCCCOC(=O)CC(CC(=O)OCCCC)(OC(C)=O)C(=O)OCCCC
not listed: [8] | [17]
inactive: all other assays above
